Hits are enriched below; roughly 2% of the tested compounds scored in any of these assays.
aSyn rescue = alpha-synuclein toxicity inhibition in yeast. Yeast expressing alpha-synuclein, growth rescue, BacTiter-Glo, 24 h. Potency, µM (doses to about 46.1 µM), usual class: activators. 370,000 tested, 0.14% active; further: nearly all actives have a fitted effect of over 65% in size
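Readout is rescue of growth in alpha-synuclein-expressing yeast, so inhibitors of toxicity appear as activators. Growth after 24 hr at 30 deg C in galactose medium is quantified by luminescence.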
ASM inhibitor = blocks human secretory acid sphingomyelinase | Potency, µM (titrated, usually from 57.5 µM), actives largely listed as inhibitors | 340,000 tested, 0.006% active | P17405 | AID 504937 | placental ASM, HMU-PC fluorogenic substrate, 60 min
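Fluorogenic HMU-PC substrate (9 uM final) is turned over by placental ASM in 60 min at 37 C after a 10 min compound preincubation. Reaction ended by alkaline stop (pH 10), with fluorescence read at 386/447 nm.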
Abeta rescue = compounds reversing amyloid beta toxicity in yeast; yeast expressing A-beta42, growth rescue, OD600, 48 h; response scale: 0% DMSO, 100% iron-clioquinol control; Potency, µM (doses to about 46.1 µM), actives largely listed as activators; 410,000 tested, 0.063% active; AID 1347071; further: nearly all actives have a fitted effect of over 55% in size
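Yeast A-beta toxicity model in growth medium with pinned compounds, 48 h at 30 C; growth read as absorbance at 600 nm. Normalized to FeCl3/clioquinol equimolar mix (positive) and DMSO (negative).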
Rango-impB inh = Rango-importin beta binding inhibition. Q14974. Rango CFP/YFP FRET sensor + importin beta, 45 min. Potency, µM (highest dose often 92.2 µM). 340,000 tested, 0.031% active. AID 540263; calls by dose curve; further: nearly all actives have a fitted effect of over 15% in size
Target sequence (Q14974 whole entry, looked up): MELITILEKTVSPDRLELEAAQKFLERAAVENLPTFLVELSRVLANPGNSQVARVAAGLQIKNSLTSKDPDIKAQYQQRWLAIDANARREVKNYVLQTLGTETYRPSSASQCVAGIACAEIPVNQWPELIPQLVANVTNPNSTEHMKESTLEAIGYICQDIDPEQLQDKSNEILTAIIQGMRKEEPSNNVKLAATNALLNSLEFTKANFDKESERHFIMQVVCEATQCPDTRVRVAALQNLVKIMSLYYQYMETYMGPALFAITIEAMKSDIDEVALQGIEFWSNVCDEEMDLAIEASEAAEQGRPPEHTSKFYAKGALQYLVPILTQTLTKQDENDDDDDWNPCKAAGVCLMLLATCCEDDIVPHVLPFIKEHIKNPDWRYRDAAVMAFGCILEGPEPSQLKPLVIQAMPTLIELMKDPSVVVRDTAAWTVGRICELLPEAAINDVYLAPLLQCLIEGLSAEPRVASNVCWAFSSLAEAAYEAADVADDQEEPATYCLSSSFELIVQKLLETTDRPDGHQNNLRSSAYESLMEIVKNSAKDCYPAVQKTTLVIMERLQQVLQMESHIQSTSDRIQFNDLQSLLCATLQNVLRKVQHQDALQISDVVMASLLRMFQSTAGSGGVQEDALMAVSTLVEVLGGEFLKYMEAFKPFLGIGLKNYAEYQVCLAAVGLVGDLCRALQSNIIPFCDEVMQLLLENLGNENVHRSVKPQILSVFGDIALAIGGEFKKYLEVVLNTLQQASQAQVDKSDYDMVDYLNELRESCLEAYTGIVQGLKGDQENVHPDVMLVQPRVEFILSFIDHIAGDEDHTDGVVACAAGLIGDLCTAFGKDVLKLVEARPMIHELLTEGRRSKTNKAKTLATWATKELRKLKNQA
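Inhibition scored from the CFP 486 nm/YFP 530 nm FRET ratio 45 min after adding 0.125 microM importin beta to 50 nM Rango biosensor preincubated 5 min with compound (room temperature, PBS with DTT, Tween-20, BSA). No-importin wells as positive control.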
Rango dissoc inh = prevents RanGTP from dissociating the Rango-importin beta complex. O95149+P62826. Biochemical FRET Rango-importin beta, RanGTP-induced dissociation. Potency, µM (doses to about 46.1 µM). 340,000 tested, 0.071% active. AID 540253; calls by dose curve; further: nearly all actives have a fitted effect of over 45% in size
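Two FRET readings bracket the reaction: one 5 min after compound meets Rango–importin beta, another 45 min after RanGTP-RCC1 (0.6 uM Ran, 0.2 uM RCC1, 2 mM GTP) is added. Only the second defines inhibition.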
TDP43 rescue = TDP-43 toxicity inhibition in yeast; TDP-43 expressing yeast growth rescue, BacTiter-Glo, 24 h; Potency, µM (titrated, usually from 46.1 µM), actives largely listed as activators; 410,000 tested, 1.8% active; AID 652104; further: nearly all actives have a fitted effect of over 50% in size
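Yeast cells expressing TDP-43 under galactose induction are exposed to compounds for 24 hr at 30 deg C. BacTiter-Glo luminescence measures growth, so protective compounds score as activators.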
Large screens that a line does not name were inactive. Unless noted, the call rests on the fitted dose curve; in most records, active means well fitted curve in the direction sought with a large enough effect; inconclusive means small, poorly fitted or top-dose-only effect, or another doubt; inactive means no such curve, though single readings can be large; an effect the other way counts as inactive or inconclusive.

O=C(Nc1nc2ccccc2s1)C1c2ccccc2Oc2ccccc21	TDP43 rescue 10µM
Cc1nn2c(C)c(C(=O)NCc3ccco3)cnc2c1-c1ccccc1	TDP43 rescue inconclusive (no result: aSyn rescue, ASM inhibitor, Rango-impB inh, Rango dissoc inh)
COc1ccc(-c2noc(N3CCC(C(=O)N4CCN(c5ccccc5OC)CC4)CC3)n2)cc1	TDP43 rescue 28.2µM (no result: aSyn rescue, ASM inhibitor, Rango-impB inh, Rango dissoc inh)
COc1cc(C=O)ccc1OCCOCCOc1c(C)cc(Cl)cc1Cl	TDP43 rescue 22µM
OC1(C(F)(F)F)CC(c2ccc3ccccc3c2)=NO1 (stereo not given)	TDP43 rescue 3.2µM
c1ccc(Nc2nc3ccccc3n3nnnc23)cc1	Rango-impB inh inconclusive, Rango dissoc inh 21µM
c1ccc(NC2=NCCN2CCCC2CCCCC2)cc1	aSyn rescue 16µM
CCOc1ccc(-c2nnc(-c3ccncc3)o2)cc1	TDP43 rescue inconclusive
O=C(c1ccc(N2CCCC2=O)cc1)N1CCN(c2ccccc2Cl)CC1	TDP43 rescue 16µM
CSc1ccc(/C=C2\C=C(C(O)c3ccc(SC)cc3)c3ccccc32)cc1 (stereo not given)	none (no result: ASM inhibitor, Abeta rescue, Rango-impB inh, Rango dissoc inh, TDP43 rescue)
CSc1ccc(Cl)c(C(=O)OCC(=O)NCC(C)C)c1	TDP43 rescue 14µM
COc1ccccc1N1CCN(C(=O)C2c3ccccc3Oc3ccccc32)CC1	aSyn rescue 20µM, TDP43 rescue inconclusive
Fc1cccc(Nc2nc3ccccc3n3nnnc23)c1	none
CCc1cnc2ccccc2c1/C=C/c1ccc(N(C)C)cc1	none (no result: ASM inhibitor, Abeta rescue, Rango-impB inh, Rango dissoc inh, TDP43 rescue)
O=C1C(Br)=Cc2cccc3cccc1c23	Rango-impB inh inconclusive, Rango dissoc inh inconclusive, TDP43 rescue 14.1µM
COc1ccc(S(=O)Cc2ccc(C(=O)N3CCN(c4cccc(C)c4C)CC3)o2)cc1 (stereo not given)	TDP43 rescue 20µM
COc1ccccc1C(=O)OCC(=O)Nc1ccc(N2CCCCC2)cc1	none (no result: ASM inhibitor, Abeta rescue, Rango-impB inh, Rango dissoc inh, TDP43 rescue)
COc1ccc(OCc2cc(-c3ccc(Cl)cc3)no2)cc1	none
CCCCCCCc1nn2c(=O)cc(O)nc2s1	none
O=C1C=C(c2cccc(CO)c2)C[C@@H](c2ccc(Cl)cc2)C1	TDP43 rescue 18µM
COc1ccc(NC(=S)N2c3ccccc3CC2C)cc1OC (stereo not given)	none
Cc1cccc(-n2ncc(C(=O)NCc3ccc4c(c3)OCO4)c2C2CCN(C(=O)OC(C)(C)C)CC2)c1	none (no result: aSyn rescue, ASM inhibitor, Rango-impB inh, Rango dissoc inh)
Cc1ccccc1NC(=O)c1ccc(F)c(S(=O)(=O)N(C)C2CCCCC2)c1	Abeta rescue inconclusive, TDP43 rescue 15.8µM (no result: aSyn rescue, ASM inhibitor, Rango-impB inh, Rango dissoc inh)
CNC(=O)COC(=O)c1cc(SC)ccc1Cl	TDP43 rescue inconclusive
O=C1C=C(c2ccc3ncccc3c2)C[C@@H](c2ccc(Cl)cc2)C1	ASM inhibitor inconclusive, TDP43 rescue 16µM
CCOC(=O)c1c(C)c(-c2ccccc2)n(CC(=O)Nc2cc(C)ccc2OC)c1C	none (no result: aSyn rescue, ASM inhibitor, Rango-impB inh, Rango dissoc inh)
O=C(Cc1ccccc1)Nc1nc2ccccc2s1	Abeta rescue 7.08µM, Rango-impB inh inconclusive, TDP43 rescue inconclusive
CCc1ccc(OCC(=O)Nc2ccc(Cl)c(-c3nc4ncccc4o3)c2)cc1	none (no result: aSyn rescue, ASM inhibitor, Rango-impB inh, Rango dissoc inh)
O=C(Oc1ccc(Cl)c2cccnc12)c1cccnc1	TDP43 rescue 11.2µM
COC(=O)c1ccccc1N(C)S(=O)(=O)c1cc2c3c(c1)CC(=O)N3CCC2	none (no result: aSyn rescue, ASM inhibitor, Rango-impB inh, Rango dissoc inh)
Cc1cccc(N2CCN(C(=O)c3ccc4ncsc4c3)CC2)c1C	TDP43 rescue 11µM
Brc1c(-c2ccccc2)nc2n1Cc1ccccc1-2	aSyn rescue inconclusive, TDP43 rescue 13µM
CCC(=O)N1N=C(c2ccc(C)o2)CC1c1ccc(Br)cc1 (stereo not given)	TDP43 rescue 17.8µM
COc1ccc(C(=O)NCCn2cc(SCc3cc(C)ccc3C)c3ccccc32)cc1	none (no result: aSyn rescue, ASM inhibitor, Rango-impB inh, Rango dissoc inh)
Cc1ccc(NC(=O)COC(=O)c2ccccc2OCC(=O)N(C)C)cc1	none (no result: ASM inhibitor, Abeta rescue, Rango-impB inh, Rango dissoc inh, TDP43 rescue)
C/C(=N/NC(=O)c1ccc(C(C)(C)C)cc1)c1ccccn1	aSyn rescue inconclusive, TDP43 rescue 14µM

Bioassay records (PubChem)
